PubChem BioAssay (NCATS)
Records with an inconclusive call do not appear. A call without a number means that no potency is given here. The source made the active and inactive calls. Unless noted, the call rests on the fitted dose curve; in most records, active means well fitted curve in the direction sought with a large enough effect; inconclusive means small, poorly fitted or top-dose-only effect, or another doubt; inactive means no such curve, though single readings can be large; an effect the other way counts as inactive or inconclusive.

Tests used:
[1] = biological target: Calcium and integrin-binding protein 1 (Homo sapiens) (UniProt Q99828); assay: Primary qHTS for Identification of Calcium Integrin Binding Protein 1 (CIB1) Competitor (AID 1508620);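 further: GST tagged CIB1 binding a fluorescein labelled alphaIIb integrin peptide tracer; top concentration of the series differs between compounds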
Procedure, shortened: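 Fluorescence polarization competition: CIB1-GST (1 uM final) preincubated with compound 15 min at room temperature, then FITC-labeled alphaIIb peptide (100 nM final) added for another 15 min. Polarization read at Ex 480/Em 540.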

[2] = Primary qHTS for small molecule stabilizers of the endoplasmic reticulum resident proteome: Secreted ER Calcium Modulated Protein (SERCaMP) assay (AID 1508630)
Procedure, shortened: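 The SH-SY5Y reporter protocol was run at 3 concentrations up to 38.3 uM (primary) or 11 concentrations (follow-up): 16 h compound, 100 nM thapsigargin for 4 h, then extracellular luciferase luminescence.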

[3] = A High-Content qHTS Against Drug Library for the Identification of Small Molecules that Inhibit DYT1 Early Onset Primary Dystonia-Associated Cell Pathology (AID 1645839; calls by dose curve; further: series mostly up to about 46 µM)
Procedure, shortened: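 Induced EGFP-delE TorsinA cells are imaged after 48 h of compound treatment. Punctate fusion-protein distribution gives the %pathology value, while nuclei counts flag toxicity. Wild-type EGFP-hTOR1A cells define the normal pattern.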

[4] = biological target: Cytochrome P450 2D6 (Homo sapiens) (UniProt P10635); assay: Cytochrome P450 family 2 subfamily D member 6 (CYP2D6) small molecule antagonists: luciferase biochemical (cell-free) qHTS assay (AID 1645840; active means well fitted curve in the direction sought with a large enough effect in the repeat runs; an effect the other way counts as inactive or inconclusive; further: nearly all actives have a fitted effect of over 55% in size; further: potency means the concentration at half of the fitted maximal effect)
Procedure, shortened: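 P450-Glo CYP2D6 system: proluciferin substrate converted by enzyme to luciferin, read by luminescence proportional to activity. Enzyme-substrate mix with compound 10 min at room temperature, then NADPH regeneration 1 h before detection reagent.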

[5] = biological target: Cytochrome P450 2C9 (Homo sapiens) (UniProt P11712); assay: Cytochrome P450 family 2 subfamily C member 9 (CYP2C9) small molecule antagonists: luciferase biochemical (cell-free) qHTS assay (AID 1645842; active means well fitted curve in the direction sought with a large enough effect in the repeat runs; an effect the other way counts as inactive or inconclusive; further: nearly all actives have a fitted effect of over 55% in size; further: potency means the concentration at half of the fitted maximal effect)
Procedure, shortened: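 P450-Glo CYP2C9 system: proluciferin substrate with enzyme in mix containing 0.4% BSA, 10 min at room temperature, then NADPH regeneration solution added and incubated 1 h at 37C. Detection reagent stopped reaction; luminescence read after 20 min as RLU.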

Papain (Carica papaya) = Papain (Carica papaya) (UniProt P00784); assay: Primary qHTS assay for inhibitors of the protease papain (AID 1645873);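 further: papain turnover of Z-FR-AMC read as the AMC fluorescence gain over 10 min; series mostly up to about 50 µM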
Papain (Carica papaya), sequence (P00784 whole entry, looked up): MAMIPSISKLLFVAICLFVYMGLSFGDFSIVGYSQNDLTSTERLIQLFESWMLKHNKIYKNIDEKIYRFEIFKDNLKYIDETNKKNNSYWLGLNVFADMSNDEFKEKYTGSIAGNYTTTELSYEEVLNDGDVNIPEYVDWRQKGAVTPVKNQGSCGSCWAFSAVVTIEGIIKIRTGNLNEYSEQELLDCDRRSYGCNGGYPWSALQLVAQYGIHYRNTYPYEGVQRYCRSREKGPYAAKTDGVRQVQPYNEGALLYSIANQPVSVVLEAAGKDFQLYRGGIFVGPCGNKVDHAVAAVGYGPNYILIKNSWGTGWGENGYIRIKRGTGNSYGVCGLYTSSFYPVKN

Cytochrome P450 2D6 (Homo sapiens), sequence (P10635 whole entry, looked up): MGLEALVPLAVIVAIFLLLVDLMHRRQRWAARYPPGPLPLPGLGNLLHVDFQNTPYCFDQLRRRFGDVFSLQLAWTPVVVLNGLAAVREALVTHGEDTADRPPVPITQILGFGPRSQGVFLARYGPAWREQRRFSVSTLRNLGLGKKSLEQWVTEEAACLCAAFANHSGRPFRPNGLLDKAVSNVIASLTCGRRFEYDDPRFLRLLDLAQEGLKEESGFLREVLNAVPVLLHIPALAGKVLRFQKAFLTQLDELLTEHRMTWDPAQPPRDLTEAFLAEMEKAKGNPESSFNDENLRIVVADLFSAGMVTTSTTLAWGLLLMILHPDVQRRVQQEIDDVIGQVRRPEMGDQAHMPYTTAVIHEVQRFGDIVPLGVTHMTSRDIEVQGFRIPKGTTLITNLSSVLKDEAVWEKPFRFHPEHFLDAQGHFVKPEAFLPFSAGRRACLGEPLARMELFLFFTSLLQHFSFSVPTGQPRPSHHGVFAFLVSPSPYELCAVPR
Cytochrome P450 2C9 (Homo sapiens), sequence (P11712 whole entry, looked up): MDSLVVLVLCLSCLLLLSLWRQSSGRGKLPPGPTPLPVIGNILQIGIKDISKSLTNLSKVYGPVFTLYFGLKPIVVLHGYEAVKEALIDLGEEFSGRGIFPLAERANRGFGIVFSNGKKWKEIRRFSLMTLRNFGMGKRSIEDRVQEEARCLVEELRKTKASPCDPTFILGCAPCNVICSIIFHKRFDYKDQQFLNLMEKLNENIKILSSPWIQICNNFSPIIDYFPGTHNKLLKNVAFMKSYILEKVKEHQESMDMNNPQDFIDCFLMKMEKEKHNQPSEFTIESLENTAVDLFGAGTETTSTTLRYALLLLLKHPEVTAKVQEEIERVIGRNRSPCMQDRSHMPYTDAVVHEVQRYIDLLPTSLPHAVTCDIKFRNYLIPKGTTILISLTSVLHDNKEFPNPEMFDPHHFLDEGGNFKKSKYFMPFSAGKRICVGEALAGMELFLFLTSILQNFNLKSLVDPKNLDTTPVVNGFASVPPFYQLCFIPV
Calcium and integrin-binding protein 1 (Homo sapiens), sequence (Q99828 whole entry, looked up): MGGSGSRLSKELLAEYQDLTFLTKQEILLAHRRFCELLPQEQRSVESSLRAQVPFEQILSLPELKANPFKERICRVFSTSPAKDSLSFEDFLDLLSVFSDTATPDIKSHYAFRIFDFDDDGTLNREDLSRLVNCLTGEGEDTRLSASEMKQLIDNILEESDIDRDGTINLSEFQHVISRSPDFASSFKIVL

Compound: CC(=O)Oc1ccccc1C(=O)O
- outcome [1]: inactive
- Potency [2]: inactive
- Potency [3]: inactive
- Potency [4]: 15.5 µM (active)
- Potency [5]: inactive
- Potency (Papain (Carica papaya)): inactive

Compound: NC(=O)c1ccc(-c2nc(-c3ccc4c(c3)OCO4)c(-c3ccccn3)[nH]2)cc1
- outcome [1]: inactive
- Potency [2]: inactive

Compound: Cn1cnc2c(F)c(Nc3ccc(Br)cc3Cl)c(C(=O)NOCCO)cc21
- outcome [1]: inactive
- Potency [2]: inactive
- Potency [3]: inactive
- Potency [4]: inactive
- Potency [5]: 8.71 µM (active)

Compound: C#Cc1cccc(Nc2ncnc3cc(OCCOC)c(OCCOC)cc23)c1
- outcome [1]: inactive
- Potency [2]: inactive
- Potency [3]: inactive
- Potency [4]: inactive
- Potency [5]: inactive

Compound: CS(=O)(=O)c1ccc(C(=O)Nc2ccc(Cl)c(-c3ccccn3)c2)c(Cl)c1
- outcome [1]: inactive
- Potency [2]: inactive

Compound: N[C@@H]1CONC1=O
- outcome [1]: inactive
- Potency [2]: inactive
- Potency [3]: inactive
- Potency [4]: inactive
- Potency [5]: inactive
- Potency (Papain (Carica papaya)): inactive

Compound: CNC[C@H](O)c1cccc(O)c1
- outcome [1]: inactive
- Potency [2]: inactive
- Potency [3]: inactive
- Potency [4]: inactive
- Potency [5]: inactive
- Potency (Papain (Carica papaya)): inactive

Compound: Nc1nc2ccc(OC(F)(F)F)cc2s1
- outcome [1]: inactive
- Potency [2]: inactive
- Potency [3]: inactive

Compound: NCCc1ccc(O)c(O)c1
- outcome [1]: inactive
- Potency [2]: inactive
- Potency [3]: inactive
- Potency [4]: inactive
- Potency [5]: inactive
- Potency (Papain (Carica papaya)): inactive

Compound: Nc1ccc(S(=O)(=O)Nc2ccnn2-c2ccccc2)cc1
- outcome [1]: inactive
- Potency [2]: inactive
- Potency [3]: inactive
- Potency [4]: inactive

Compound: Cc1cc(SCc2sc(-c3ccc(C(F)(F)F)cc3)nc2C)ccc1OCC(=O)O
- outcome [1]: inactive
- Potency [2]: inactive

Compound: CNC(=O)c1ccccc1Sc1ccc2c(/C=C/c3ccccn3)n[nH]c2c1
- outcome [1]: inactive
- Potency [2]: inactive
- Potency [3]: inactive
- Potency [5]: 3.47 µM (active)

Compound: CCC(C)n1ncn(-c2ccc(N3CCN(c4ccc(OC[C@H]5CO[C@](Cn6cncn6)(c6ccc(Cl)cc6Cl)O5)cc4)CC3)cc2)c1=O (stereo not given in full)
- outcome [1]: inactive
- Potency [2]: inactive
- Potency [4]: inactive
- Potency [5]: 11 µM (active)

Compound: Clc1cccc(Cl)c1NC1=NCCN1
- outcome [1]: inactive
- Potency [2]: inactive
- Potency [3]: inactive
- Potency [5]: inactive
- Potency (Papain (Carica papaya)): inactive

Compound: COc1ccc([C@@H]2CC(=O)c3c(O)cc(O[C@@H]4O[C@H](CO[C@@H]5O[C@@H](C)[C@H](O)[C@@H](O)[C@@H]5O)[C@@H](O)[C@H](O)[C@@H]4O)cc3O2)cc1O
- outcome [1]: inactive
- Potency [2]: inactive
- Potency [4]: inactive
- Potency [5]: inactive

Compound: CCOc1ccn(-c2ccc(F)cc2)c(=O)c1C(=O)Nc1ccc(Oc2ccnc(N)c2Cl)c(F)c1
- outcome [1]: inactive
- Potency [2]: inactive
- Potency [4]: inactive
- Potency [5]: inactive

Compound: Cc1oncc1C(=O)Nc1ccc(C(F)(F)F)cc1
- outcome [1]: inactive
- Potency [2]: inactive
- Potency [3]: inactive
- Potency [5]: 13.8 µM (active)
- Potency (Papain (Carica papaya)): inactive

Compound: COc1ccc(CCN2CCN(CCCc3ccccc3)CC2)cc1OC
- outcome [1]: inactive
- Potency [2]: inactive
- Potency [4]: 8.49 µM (active)
- Potency [5]: inactive

Compound: c1ccc([C@H]2CN3CCSC3=N2)cc1
- outcome [1]: inactive
- Potency [2]: inactive
- Potency [3]: inactive
- Potency [4]: 30.9 µM (active)
- Potency [5]: inactive
- Potency (Papain (Carica papaya)): inactive

Compound: CN(C(=O)c1ccc(F)cc1C(F)(F)F)C1CCN(c2nnc(-c3ccnn3C)c3ccccc23)CC1
- outcome [1]: inactive
- Potency [2]: inactive
- Potency [4]: inactive

Compound: O=C1CCC(N2C(=O)c3ccccc3C2=O)C(=O)N1 (stereo not given)
- outcome [1]: inactive
- Potency [2]: inactive
- Potency [3]: inactive
- Potency [4]: 15.5 µM (active)
- Potency [5]: inactive
- Potency (Papain (Carica papaya)): inactive

Compound: COc1cc2nccc(Oc3ccc(NC(=O)NC4CC4)c(Cl)c3)c2cc1C(N)=O
- outcome [1]: inactive
- Potency [2]: inactive
- Potency [4]: inactive
- Potency [5]: 12 µM (active)

Compound: CN(C)C(=O)c1ccc(S(=O)(=O)c2ccc(NC(=O)[C@@](C)(O)C(F)(F)F)c(Cl)c2)cc1
- outcome [1]: inactive
- Potency [2]: inactive
- Potency [4]: inactive
- Potency [5]: 6.74 µM (active)
